This is an account of results in PubChem BioAssay (Tox21).

Inconclusive results are not listed. More than one record can exist for a structure, and the calls need not agree. Active and inactive are the calls of the source. Unless noted, the call rests on the fitted dose curve; in most records, active means well fitted curve in the direction sought with a large enough effect in the repeat runs; inconclusive means weak or mixed curves; inactive means no such curve, though single readings can be large; an effect the other way counts as inactive or inconclusive.

Test [1] in a line: qHTS assay to identify small molecule antagonists of the androgen receptor (AR) signaling pathway using the MDA cell line in the presence of 0.5 nM R1881 - cell viability counter screen (AID 1259242). Further: nearly all actives have a fitted effect of over 45% in size. Further: potency means the concentration at half of the fitted maximal effect. Put shortly:
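Viability of MDA-kb2 cells was multiplexed with the luciferase AR readout; after 16 hr with compounds and R1881 at 0.5 nM final, CellTiter-Fluor fluorescence was recorded.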
On the technique in general: qHTS replaces the single test concentration by a dilution series.

Test [2] deals with Estrogen receptor (Homo sapiens) (UniProt P03372). Briefly: qHTS assay to identify small molecule antagonists of the estrogen receptor alpha (ER-alpha) signaling pathway using the BG1 cell line in the presence of 0.1 nM 17-beta-estradiol (AID 1259244). Further: nearly all actives have a fitted effect of over 50% in size. Further: potency means the concentration at half of the fitted maximal effect. The essentials:
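Estradiol at 0.1 nM (final) stimulates the endogenous ER-alpha of VM7Luc4E2 cells carrying an ERE-driven luciferase; compounds are co-incubated 22 h at 37C and luciferase output quantified by luminescence.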

Test [3] is described as follows: qHTS assay to identify small molecule HDAC inhibitors (AID 1259364). Further: potency means the concentration at half of the fitted maximal effect.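 Further: wild-type HCT-116 cells with endogenous class I/II HDAC activity; nearly all actives have a fitted effect of over 45% in size.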 Put shortly:
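Read-out: luminescence of HDAC-Glo I/II reagent, 30 min RT, reflecting class I/II deacetylase activity in whole HCT-116 cells pre-exposed 2 h to DMSO-dissolved compounds.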

A short description of test [4]: qHTS assay to identify small molecule HDAC inhibitors - cell viability counter screen (AID 1259365). Further: series mostly up to about 92 µM; nearly all actives have a fitted effect of over 50% in size. The essentials: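 HCT-116 (wild type), 1,500 cells/well, overnight 37C/5% CO2; compound in DMSO 2hr; CellTiter-Glo 30min RT; luminescence read.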
Test [5] in a line: qHTS assay to identify small molecule agonists of the sonic hedgehog signaling (Shh) pathway - cell viability counter screen (AID 1259366). Further: nearly all actives have a fitted effect of over 50% in size. Further: potency means the concentration at half of the fitted maximal effect. Put shortly: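 CellTiter-Fluor fluorescence read-out, 1 hr at 37C, added after 23hr compound exposure. Cells: 3T3 Gli1-Luc, an NIH/3T3 clone with stably integrated Gli1-Luc reporter, plated 4hr before compound.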
Test [6] in a line: qHTS assay to identify small molecule antagonists of the sonic hedgehog signaling (Shh) pathway - cell viability counter screen (AID 1259367). Further: nearly all actives have a fitted effect of over 55% in size. Further: potency means the concentration at half of the fitted maximal effect. The essentials:
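Seed 3T3 Gli1-Luc cells at 2,000 per well; incubate 4 hr; add compound in DMSO, then conditioned medium; incubate at 37C with 5% CO2; add CellTiter-Fluor after 23 hr; read fluorescence 1 hr later.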

A short description of test [7]: qHTS assay to identify small molecule agonists of the sonic hedgehog signaling (Shh) pathway (AID 1259368; calls by dose curve;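 further: NIH/3T3-derived 3T3Gli1-Luc cells carrying a stable Gli1-driven firefly luciferase reporter; series mostly up to about 92 µM; nearly all actives have a fitted effect of over 15% in size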). The essentials: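 A Gli1 transcriptional response element controlled firefly luciferase in 3T3Gli1-Luc cells. Compounds and a positive control were added 4 hr after plating, and cells were incubated a further 24 hr at 37 C before luminescence detection.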
A short description of test [8]: qHTS assay to identify small molecule antagonists of the sonic hedgehog signaling (Shh) pathway (AID 1259369; calls by dose curve; further: nearly all actives have a fitted effect of over 45% in size; further: potency means the concentration at half of the fitted maximal effect). Put shortly: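 For antagonist detection, the reporter line received test compounds together with conditioned medium, incubated 24hr at 37 C, 5% CO2, then luminescence was recorded following 30min room-temperature luciferase reagent incubation.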

Sequence of Estrogen receptor (Homo sapiens) (P03372 whole entry, looked up): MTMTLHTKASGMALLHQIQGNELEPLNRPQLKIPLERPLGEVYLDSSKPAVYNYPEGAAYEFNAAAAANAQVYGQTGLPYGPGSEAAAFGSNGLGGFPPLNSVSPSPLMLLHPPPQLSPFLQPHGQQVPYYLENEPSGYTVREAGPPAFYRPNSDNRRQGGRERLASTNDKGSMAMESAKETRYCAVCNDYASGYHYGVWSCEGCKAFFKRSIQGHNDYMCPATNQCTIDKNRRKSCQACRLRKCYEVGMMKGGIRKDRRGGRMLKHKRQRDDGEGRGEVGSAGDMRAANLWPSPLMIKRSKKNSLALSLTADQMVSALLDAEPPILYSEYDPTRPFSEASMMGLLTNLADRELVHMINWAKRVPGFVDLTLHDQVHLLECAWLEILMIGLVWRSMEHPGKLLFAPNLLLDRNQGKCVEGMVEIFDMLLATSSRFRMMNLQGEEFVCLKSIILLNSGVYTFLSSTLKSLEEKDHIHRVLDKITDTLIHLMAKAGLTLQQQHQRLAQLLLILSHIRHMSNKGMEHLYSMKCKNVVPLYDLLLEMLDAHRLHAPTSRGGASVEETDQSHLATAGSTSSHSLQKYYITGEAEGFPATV

Regarding `COC(N)=O`, the Potency result in test [1], in test [2], in test [3], in test [4], in test [5] and in test [6] was “inactive” throughout. Further, the Potency result in test [7] and in test [8] was “inactive” throughout.
Regarding `O=C(CBr)Nc1ccc(Cl)cc1C(=O)c1ccccc1F`, the Potency result in test [1], in test [2], in test [3], in test [4], in test [5] and in test [6] was “inactive” in each case. In addition, the Potency result in test [8] is “inactive”.
Consider `IC(I)=C(I)I`, for which the Potency in test [1] was 61.1 µM (active); in test [2] it was 27.3 µM (active); in test [5] it was 7.7 µM (active); in test [6], 17.2 µM (active); in test [8], 2.73 µM (active). Further, the Potency entry in test [3], in test [4] and in test [7] was “inactive” in each case.
`CCCCNP(N)(N)=S`: the Potency entry in test [1], in test [2], in test [3], in test [4], in test [5] and in test [6] was “inactive” each time. Further, the Potency result in test [7] and in test [8] was “inactive” throughout.
`C=CC(=O)OCC(C)C`: the Potency result in test [1], in test [2], in test [4], in test [5], in test [6] and in test [8] was “inactive” throughout. The Potency in test [3] is 19.2 µM (active).
For `Sc1ccccc1Cl`, the Potency entry in test [1], in test [2], in test [3], in test [4], in test [5] and in test [6] was “inactive” throughout. Besides, the Potency entry in test [7] and in test [8] was “inactive” throughout.
Consider `CCBr`, for which the Potency result in test [1], in test [2], in test [3], in test [4], in test [5] and in test [6] was “inactive” in each case. The Potency entry in test [7] and in test [8] was “inactive” each time.
On to `NC(=O)CI`, for which the Potency result in test [1], in test [2], in test [4], in test [5], in test [6] and in test [7] was “inactive” in each case. Besides, the Potency entry in test [8] was “inactive”. The Potency in test [3] was 54.9 µM (active).
Consider `OC(c1ccc(Cl)cc1)(c1ccc(Cl)cc1)c1cccnc1`, for which the Potency result in test [1], in test [2], in test [3], in test [4], in test [5] and in test [6] was “inactive” in each case. In addition, the Potency result in test [7] was “inactive”. Further, the Potency in test [8] was 30.6 µM (active).
With `O=C(O)COc1ccc(Cl)cc1`, the Potency entry in test [1], in test [2], in test [3], in test [4], in test [5] and in test [6] was “inactive” in each case. Besides, the Potency result in test [7] and in test [8] was “inactive” in each case.
As to `NS(=O)(=O)C(F)(F)C(F)(F)C(F)(F)C(F)(F)C(F)(F)C(F)(F)C(F)(F)C(F)(F)F`, the Potency entry in test [1], in test [2], in test [3], in test [4], in test [5] and in test [6] was “inactive” each time. Moreover, the Potency result in test [7] and in test [8] was “inactive” throughout.
On to `N#C/C(N)=C(/N)C#N`, for which the Potency entry in test [1], in test [2], in test [3], in test [4], in test [5] and in test [6] was “inactive” in each case. In addition, the Potency result in test [8] is “inactive”.
For the compound `CO/C=C(/C(=O)OC)c1ccccc1COc1cccc(C(F)(F)F)n1`, the Potency in test [1] is 6.85 µM (active); in test [2], 2.17 µM (active); in test [8] it was 0.544 µM (active). Moreover, the Potency result in test [3], in test [4], in test [5] and in test [6] was “inactive” each time.
As for `CCC(Cl)CCl` (centres undefined), the Potency result in test [1], in test [2], in test [3], in test [4], in test [5] and in test [6] was “inactive” each time. Further, the Potency entry in test [7] and in test [8] was “inactive” throughout.
`ClCC(Br)CBr` (centres undefined): the Potency entry in test [1], in test [2], in test [3], in test [4], in test [5] and in test [6] was “inactive” throughout. Also, the Potency result in test [7] and in test [8] was “inactive” each time.
For the compound `O=S1OC[C@@H]2[C@H](CO1)[C@]1(Cl)C(Cl)=C(Cl)[C@@]2(Cl)C1(Cl)Cl` (some centres undefined), the Potency entry in test [1], in test [2], in test [3], in test [4], in test [5] and in test [6] was “inactive” in each case. Moreover, the Potency entry in test [7] and in test [8] was “inactive” each time.
On to `O=NN1CCCCCC1`, for which the Potency entry in test [1], in test [2], in test [3], in test [4], in test [5] and in test [6] was “inactive” throughout. Besides, the Potency entry in test [7] and in test [8] was “inactive” in each case.
Turning to `CC(=O)C(C)(C)C`, the Potency result in test [1], in test [2], in test [3], in test [4], in test [5] and in test [6] was “inactive” throughout. The Potency result in test [8] is “inactive”.
Turning to `O=C(OC1CCCCC1)c1ccccc1C(=O)OC1CCCCC1`, the Potency result in test [1], in test [2], in test [3], in test [4], in test [5] and in test [6] was “inactive” each time. In addition, the Potency in test [8] was 51.2 µM (active).
As to `C=CC(=O)OCCCCO`, the Potency entry in test [1], in test [2], in test [3], in test [4] and in test [7] was “inactive” each time. In test [5], the Potency is 61.1 µM (active).
For the compound `COc1cc(Cl)c(OC)cc1Cl`, the Potency entry in test [1], in test [2], in test [3], in test [4], in test [5] and in test [6] was “inactive” in each case. The Potency result in test [7] and in test [8] was “inactive” in each case.
With `CCCC(=O)Cl`, the Potency result in test [1], in test [2], in test [3], in test [4], in test [5] and in test [6] was “inactive” each time. The Potency entry in test [7] and in test [8] was “inactive” in each case.
On to `Clc1ccc(C2(Cn3cncn3)CC(Br)CO2)c(Cl)c1` (centres undefined), for which the Potency entry in test [1], in test [3], in test [4], in test [6], in test [7] and in test [8] was “inactive” throughout. Moreover, the Potency in test [2] was 68.2 µM (active).
`CCOP(=S)(Oc1ccc([N+](=O)[O-])cc1)c1ccccc1` (centres undefined): the Potency result in test [1], in test [2], in test [3], in test [5], in test [6] and in test [7] was “inactive” each time. The Potency entry in test [8] is “inactive”.
Regarding `Cn1cc[n+](C)c1` (tested in a mixture with another compound), the Potency entry in test [1], in test [2], in test [3], in test [5], in test [6] and in test [7] was “inactive” throughout. In test [8], the Potency entry was “inactive”.
For the compound `Brc1ccc(Oc2ccccc2)cc1`, the Potency entry in test [1], in test [2], in test [3], in test [5], in test [6] and in test [7] was “inactive” throughout. Besides, the Potency in test [8] is 31.4 µM (active) and inactive.
Take `Nc1ccc([N+](=O)[O-])cc1[N+](=O)[O-]`: the Potency result in test [1], in test [2], in test [3], in test [4], in test [6] and in test [7] was “inactive” in each case. Besides, the Potency entry in test [8] is “inactive”.
With `NNC(=O)c1cccnc1`, the Potency entry in test [1], in test [2], in test [5], in test [6], in test [7] and in test [8] was “inactive” throughout.
Take `CCCCC(O)(Cn1cncn1)c1ccc(Cl)cc1Cl` (centres undefined): the Potency result in test [1], in test [3] and in test [7] was “inactive” throughout. Further, the figures for the Potency in test [2] and in test [8] were 61.1 µM (active) and 19.3 µM (active), respectively.
